VDR inh: Inhibitors of the vitamin D receptor (VDR): qHTS | VDR-SRC2-3 peptide fluorescence polarization, 2 h | 400,000 tested, 0.93% active | Vitamin D3 receptor (Homo sapiens), P11473 | Potency, µM, for the others: max response, negative = inhibition, hits mostly inhibitors | AID 504847, 2011; note: % is set by controls: 0 for no effect and ±100 for the full control effect
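Signal is fluorescence polarization, reporting how far test compounds block the interaction of VDR with the SRC2-3 coregulator peptide after a 2 h room-temperature incubation.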
G9a block: qHTS Assay for Inhibitors of Histone Lysine Methyltransferase G9a; Potency, µM (highest dose often 102 µM), for the others: at the top dose activity, negative = inhibition, actives largely listed as inhibitors; 350,000 tested, 8.8% active; AID 504332, 2011; Histone-lysine N-methyltransferase EHMT2 (Homo sapiens), Q96KQ7; G9a H3K9 monomethylation, AlphaScreen, 2 h; note: % is set by controls: 0 for no effect and ±100 for the full control effect; nearly all actives have a fitted effect of over 75% in size
Target sequence (Q96KQ7 913-1193 limits assumed): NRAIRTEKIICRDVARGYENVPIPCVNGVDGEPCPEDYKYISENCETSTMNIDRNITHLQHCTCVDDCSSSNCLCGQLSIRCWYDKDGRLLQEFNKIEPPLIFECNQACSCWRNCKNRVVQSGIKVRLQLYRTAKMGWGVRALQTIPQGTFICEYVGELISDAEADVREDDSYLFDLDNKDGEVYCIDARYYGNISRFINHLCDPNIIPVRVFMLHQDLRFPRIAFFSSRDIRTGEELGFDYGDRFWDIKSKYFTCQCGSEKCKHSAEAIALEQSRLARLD
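AlphaScreen read-out: biotin-H3K9 peptide (500 nM) methylation by 20 nM enzyme with 20 uM SAM, 2 h at room temperature after 15 min compound preincubation; anti-monomethyl H3K9 antibody plus donor/acceptor beads, 10 min dark.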
JMJD2A Tudor inh: qHTS Assay for Inhibitors of JMJD2A-Tudor Domain; Potency, µM (highest dose often 114 µM), for inactives: top-dose activity change, negative = inhibition, hits mostly inhibitors; AlphaScreen JMJD2A-Tudor / H3K4me3 peptide binding; Lysine-specific demethylase 4A (Homo sapiens), O75164; 390,000 tested, 4.4% active; note: % is set by controls: 0 for no effect and ±100 for the full control effect; nearly all actives have a fitted effect of over 50% in size
PLK1 PBD block: qHTS for Inhibitors of PLK1-PDB (polo-like kinase 1 - polo-box domain): Primary Screen; Serine/threonine-protein kinase PLK1 (Homo sapiens), P53350; Plk1 PBD binding of FITC phosphopeptide, fluorescence polarization; Potency, µM, inactives show max response, negative = inhibition, usual class: inhibitors; 360,000 tested, 2.8% active; AID 720504, 2013; note: series mostly up to about 57 µM; % is set by controls: 0 for no effect and ±100 for the full control effect; nearly all actives have a fitted effect of over 65% in size
BAZ2B inh: qHTS Assay for Inhibitors of BAZ2B. Bromodomain adjacent to zinc finger domain protein 2B (Homo sapiens), Q9UIF8. AlphaScreen BAZ2B-H3K14Ac peptide displacement. 360,000 tested, 4.4% active. Potency, µM (doses to about 114 µM), for inactives: top-dose activity change, negative = inhibition, actives largely listed as inhibitors. AID 504333, 2011; note: % is set by controls: 0 for no effect and ±100 for the full control effect; nearly all actives have a fitted effect of over 60% in size
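Multi-concentration screen (max 110 uM) measuring displacement of acetylated histone H3 peptide from BAZ2B by AlphaScreen, using 50 nM protein, 50 nM peptide and 10 ug/mL streptavidin donor plus Ni-chelate acceptor beads.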
HP1b binding inh: HTS for Inhibitors of HP1-beta Chromodomain Interactions with Methylated Histone Tails; 390,000 tested, 0.56% active; Chromobox protein homolog 1 (Homo sapiens), P83916; AlphaScreen HP1-beta / biotin-H3K9me3 peptide binding; Potency, µM (series often up to 114 µM), for inactives: top-dose activity change, negative = inhibition, actives largely listed as inhibitors; note: nearly all actives have a fitted effect of over 70% in size
Target sequence (P83916 whole entry, looked up): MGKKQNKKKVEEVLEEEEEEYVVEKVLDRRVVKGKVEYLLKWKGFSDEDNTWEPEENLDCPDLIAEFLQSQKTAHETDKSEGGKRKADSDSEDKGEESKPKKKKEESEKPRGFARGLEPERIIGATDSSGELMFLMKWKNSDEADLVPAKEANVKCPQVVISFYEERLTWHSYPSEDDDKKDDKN
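Compound inhibition of the preformed complex between 50 nM HP1-beta and 50 nM biotinylated H3K9me3 peptide was read by AlphaScreen. Buffer was PBS pH 7.4 with 0.01% Tween-20. Incubations ran 30 min at room temperature, with 10 ug/mL donor/acceptor beads.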
* marks the source's active call; other numbers are inactive results; ? = inconclusive; . = no result shown; ! = repeats disagree; [ ] = remark or other dose. Most compounds without a hit are left out; they make up all but 11% or so of the library. Calls come from the whole dose curve; as a rule, active = well fitted curve in the direction sought with a large enough effect; inconclusive = small, poorly fitted or top-dose-only effect, or another doubt; inactive = no such curve, though single readings can be large; an effect the other way counts as inactive or inconclusive. Potency is the fitted concentration of half-maximal effect.

SMILES | VDR inh | G9a block | JMJD2A Tudor inh | PLK1 PBD block | BAZ2B inh | HP1b binding inh
CN(CC(=O)Nc1cccc(S(=O)(=O)N2CCCC2)c1)Cc1ccccc1 | -10.4% | . | -12.3% | 0.3% | . | 12.6%
CCOC(=O)c1sc(/N=C/c2ccc(O)cc2O)cc1C | -9.4% | 22.4µM* | ? | 39.1% | -36.1% | -0.2%
Cc1ccc(NS(=O)(=O)Cc2ccccc2)nc1 | 12.0% | 28.2µM* | 1.3% | -8.4% | -13.6% | 32.2%
ONC(=NCc1ccccc1)c1ccccc1 | -14.0% | . | -5.6% | -0.9% | . | 33.2%
CCCn1c(SCC(=O)Nc2ccc(OC)cc2)nnc1-c1ccncc1 | -16.8% | 13.7% | -7.6% | -0.1% | -1.1% | 28.8%
Cc1cc(C)cc(NC(=S)NN)c1 | -19.6% | 10µM* | -27.6% | -14.7% | -21.1% | -10.8%
COc1ccc(NC(=S)NCc2ccco2)cc1 | -3.2% | . | -9.7% | -5.0% | -30.5% | 23.7%
COc1ccccc1/C=C/c1nc(C#N)c(N2CCN(C)CC2)o1 | 7.7% | -20.3%[59 µM] | -13.2% | . | -34.3% | 14.6%
Cc1cc(Cl)c(OCCCCNC(C)(C)C)c(Br)c1 | . | 8.91µM* | . | . | ? | .
COc1cccc(N2CC(NC(=O)c3ccc4c(c3)OCO4)CC2=O)c1 (stereo not given) | -6.9% | 11.6%[59 µM] | -0.3% | . | -3.0% | 12.6%
C=C1CCN(C(C)C(=O)OCc2cccc(C)c2)S(=O)(=O)c2ccccc21 (stereo not given) | 2.6% | . | 28.3% | . | . | 90.0%
O=C(NCCNC(=O)c1ccc(Cl)cc1Cl)c1ccc(Cl)cc1Cl | . | . | . | 2.8% | . | .
O=C(Oc1ccc(Br)cc1C(=S)N1CCOCC1)c1ccc([N+](=O)[O-])cc1[N+](=O)[O-] | ? | 8.91µM* | ? | 5.97µM* | ? | ?
COC(=O)CCSc1cc(NCCCOC(C)=O)c([N+](=O)[O-])c2nonc12 | -27.0% | . | 0.8%[57.1 µM] | . | . | 8.1%[57 µM]
COC(=O)C1=C(N)OC2=C(C(=O)CC(C)(C)C2)C1c1ccoc1 (stereo not given) | -20.8% | ? | -33.6%[11.4 µM] | 4.74µM* | . | ?
Cc1ccc2c(c1)[nH]c1c(=O)n(Cc3ccco3)cnc12 | ? | -8.4% | -8.8%[11.4 µM] | 26.7µM* | -16.3% | 3.2%
CCCCC/C=C\C/C=C\C/C=C\C/C=C\CCCC(=O)C(F)(F)F | 28.2µM* | 18.0%[59 µM] | . | . | . | .
CCOc1ccc(-c2cnc(NCc3cccc(Cl)c3)n2C)cc1 | -1.2% | 7.94µM* | 20µM* | . | ? | ?
O=C(NNC(=S)Nc1ccc(Cl)cc1)c1ccccc1 | 26.1% | 35.5µM* | -16.3% | -25.9% | 0.7% | 1.5%
COc1ccc(C2C3=C(CCCC3=O)Nc3ccc4ncccc4c32)cc1OC (stereo not given) | 5.3% | 50.1µM* | -10.5% | -2.7% | -22.4% | 11.3%
O=C(NNC(=O)c1cc(-c2ccco2)nc2ccccc12)c1ccccc1 | -2.7% | . | -17.7% | -8.5% | -15.2% | 21.7%
COc1ccc(-c2ccccc2)cc1NCc1ccccc1C | -2.2% | ? | ? | -8.0% | 50.1µM* | -11.7%

Source: PubChem
